Measurements published in PubChem BioAssay AID1159580 (chemical genetic matrix, 2015).
“And” between values parts separate entries of the source, which are not always exact repeats. Equal values may be shown once. In all, about 5,500 compounds went through this assay and about 2,000 (36%) were called active. Another 18% or so got no clear call; they are omitted. Cut-off read from the data, not from the text of the source: active = normalized growth mostly below about 0.91 (no sharp cut-off); inconclusive = no clear call, values can overlap the other calls; inactive = mostly above about 0.92. The list shows a part of the results.

Experiment: chemical genetic growth profiling, strain panel (AID 1159580);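 note: tested at 20 µM; growth read once vehicle control cultures reached saturation at 30 °C; 1 = growth at the plate median or of vehicle wells; lower values mean less growth of the strain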
Conditions: S. cerevisiae deletion strains, growth OD

Measured: normalized growth

CC(C)(C)NCC(O)COc1cccc2c1C[C@H](O)[C@H](O)C2 (stereo not given in full)
inactive: locus YAL021C, strain ccr4, hits give low values 0.99 | locus YAL026C, strain drs2, hits give low values 1.01 | locus YAL030W, strain snc1, hits give low values 0.995 | locus YBL061C, strain skt5, hits give low values 1 | locus YBR009C, strain hhf1, hits give low values 0.999 | locus YBR021W, strain FUR4, hits give low values 1.03 | locus YBR023C, strain chs3, hits give low values 1.01 | locus YBR171W, strain sec66, hits give low values 1.01 | locus YBR229C, strain ROT2, hits give low values 1.01 | locus YBR231C, strain swc5, hits give low values 1 | locus YBR279W, strain paf1, hits give low values 1 | locus YCL011C, strain gbp2, hits give low values 1 | locus YCL016C, strain dcc1, hits give low values 1 | locus YCL029C, strain bik1, hits give low values 0.997 | locus YCL061C, strain MRC1, hits give low values 1.01 | locus YCL069W, strain vba3, hits give low values 1 | locus YCR088W, strain abp1, hits give low values 1 | locus YDL005C, strain med2, hits give low values 1.01 | locus YDL035C, strain GPR1, hits give low values 0.983 | locus YDL040C, strain nat1, hits give low values 0.999 | locus YDL074C, strain BRE1, hits give low values 1.06 | locus YDL101C, strain DUN1, hits give low values 0.999 | locus YDL134C, strain PPH21, hits give low values 1 | locus YDL185W, strain tfp1, hits give low values 0.96 | locus YDL192W, strain arf1, hits give low values 0.982 | locus YDR001C, strain nth1, hits give low values 1.01 | locus YDR069C, strain doa4, hits give low values 1 | locus YDR101C, strain arx1, hits give low values 1.05 | locus YDR137W, strain rgp1, hits give low values 1.01 | locus YDR150W, strain NUM1, hits give low values 0.992 | locus YDR159W, strain sac3, hits give low values 1 | locus YDR162C, strain NBP2, hits give low values 0.964 | locus YDR195W, strain ref2 0.999 | locus YDR297W, strain sur2, hits give low values 1 | locus YDR318W, strain mcm21, hits give low values 0.979 | locus YDR334W, strain swr1, hits give low values 1.02 | locus YDR335W, strain msn5, hits give low values 1 | locus YDR388W, hits give low values 0.989 | locus YDR392W, strain spt3, hits give low values 1.01 | locus YDR502C, strain sam2, hits give low values 0.99 | locus YEL003W, strain gim4, hits give low values 1 | locus YEL037C, strain rad23, hits give low values 1.01 | locus YEL061C, strain CIN8 (second series), hits give low values 1.01 | locus YEL061C, strain CIN8, hits give low values 0.999 | locus YER015W, strain faa2, hits give low values 0.999 | locus YER016W, strain bim1, hits give low values 1.01 | locus YER110C, hits give low values 0.976 | locus YER111C, strain swi4, hits give low values 1 | locus YER155C, strain BEM2 (second series), hits give low values 0.997 | locus YER155C, strain BEM2, hits give low values 0.999 | locus YER167W, strain BCK2, hits give low values 0.996 | locus YFR010W, strain ubp6, hits give low values 1.02 | locus YGL078C, strain dbp3, hits give low values 0.989 | locus YGL086W, strain mad1, hits give low values 1.02 | locus YGL167C, strain pmr1, hits give low values 1 | locus YGL173C, strain kem1, hits give low values 1.01 | locus YGL227W, strain vid30, hits give low values 1.01 | locus YGL240W, strain doc1, hits give low values 1 | locus YGL248W, strain PDE1, hits give low values 1.01 | locus YGL253W, strain hxk2, hits give low values 1.02 | locus YGR135W, strain pre9, hits give low values 0.951 | locus YGR229C, strain SMI1, hits give low values 0.989 | locus YGR252W, strain gcn5, hits give low values 0.986 | locus YHR013C, strain ard1, hits give low values 1.03 | locus YHR027C, strain rpn1, hits give low values 1 | locus YHR030C, strain SLT2, hits give low values 0.992 and 1.02 | locus YHR079C, strain IRE1 (second series), hits give low values 0.987 | locus YHR079C, strain IRE1, hits give low values 1.01 | locus YHR094C, strain hxt1, hits give low values 0.995 | locus YHR129C, strain ARP1, hits give low values 0.991 | locus YHR142W, strain chs7, hits give low values 1.01 | locus YHR200W, strain rpn10, hits give low values 0.987 | locus YIL066C, strain RNR3, hits give low values 1 | locus YIL073C, strain SPO22, hits give low values 0.883 | locus YIL125W, strain kgd1, hits give low values 0.998 | locus YIR030C, strain dcg1, hits give low values 0.984 | locus YJL092W, strain hpr5, hits give low values 1.01 | locus YJL095W, strain BCK1 (second series), hits give low values 1.01 | locus YJL095W, strain BCK1, hits give low values 1.02 and 1.04 | locus YJL115W, strain asf1, hits give low values 1.02 | locus YJL129C, strain trk1, hits give low values 1 | locus YJL134W, strain LCB3, hits give low values 0.989 | locus YJL154C, strain vps35, hits give low values 0.995 | locus YJL164C, strain tpk1, hits give low values 1 | locus YJL166W, strain qcr8, hits give low values 1 | locus YJL168C, strain set2, hits give low values 1 | locus YJL187C, strain SWE1 (second series), hits give low values 1.01 | locus YJL187C, strain SWE1, hits give low values 1.01 | locus YJR043C, strain POL32, hits give low values 1 | locus YJR066W, strain TOR1, hits give low values 1
